Source: PubChem BioAssay (NCATS)
Values joined by “and” are separate entries in the source; they are usually repeats but may differ in a detail not shown here. Identical values can stand only once. Records with an inconclusive call do not appear. A call without a number means that no potency is given here. Active and inactive are the calls of the source. Unless noted, the call rests on the fitted dose curve.

Experiments:
[1] = biological target: Peroxisome proliferator-activated receptor delta (Homo sapiens) (UniProt Q03181); assay: qHTS assay for small molecule agonists of peroxisome proliferator-activated receptor delta signaling (AID 588534)
Procedure, shortened: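 EC50 and efficacy values derive from Hill fits of a concentration series in a beta-lactamase reporter cell assay. Exposure is 18 hrs at 37 C, with CCF4 fluorescence as the readout.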

[2] = qHTS for Inhibitors of the Functional Ribonucleoprotein Complex (vRNP) of Lassa (LASV) Arenavirus: LASV Primary Screen - GLuc reporter signal (AID 1347082; calls by dose curve; tested in HEK293 reporter line; further: nearly all actives have a fitted effect of over 60% in size; further: potency means the concentration at half of the fitted maximal effect)
[3] = qHTS for Inhibitors of the Functional Ribonucleoprotein Complex (vRNP) of Lassa (LASV) Arenavirus: Viability assay - alamar blue signal for LASV Primary Screen (AID 1347083; calls by dose curve; tested in HEK293 reporter line; further: nearly all actives have a fitted effect of over 80% in size; further: potency means the concentration at half of the fitted maximal effect)
[4] = qHTS for Inhibitors of the Functional Ribonucleoprotein Complex (vRNP) of Lymphocytic Choriomeningitis Arenaviruses (LCMV): Viability assay - alamar blue signal for LCMV Primary Screen (AID 1347085; calls by dose curve; tested in HEK293 reporter line; further: nearly all actives have a fitted effect of over 80% in size; further: potency means the concentration at half of the fitted maximal effect)
[5] = biological target: Nucleoprotein (Lymphocytic choriomeningitis virus (strain Armstrong)) (UniProt P09992); assay: qHTS for Inhibitors of the Functional Ribonucleoprotein Complex (vRNP) of Lymphocytic Choriomeningitis Arenaviruses (LCMV): LCMV Primary Screen - GLuc reporter signal (AID 1347086); further: nearly all actives have a fitted effect of over 70% in size
[6] = biological target: Bile acid receptor (Homo sapiens) (UniProt Q96RI1); assay: qHTS assay for small molecule agonists of farnesoid X receptor signaling (AID 588527); conditions: HEK293T FXR-UAS-bla, beta-lactamase ratio, 16 h; activation: stronger effect = higher value
Procedure, shortened: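 Agonist-mode beta-lactamase reporter in GeneBLAzer FXR-UAS-bla HEK293T cells, titration up to 92 uM, 16 h exposure at 37 C, CCF4 fluorescence. Response scaled to DMSO (0%) and 100 uM chenodeoxycholic acid (100%), then Hill-fitted for EC50 and efficacy.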

[7] = Primary qHTS to identify inhibitors of SARS-CoV-2 cell entry (AID 1645846); conditions: activity change, negative = inhibition: at 57.1 µM (top of the series) unless noted; further: nearly all actives have a fitted effect of over 45% in size; further: potency means the concentration at half of the fitted maximal effect
Procedure, shortened: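 Using luciferase-reporting pseudoviruses carrying Wuhan-Hu-1 spike, the screen tracks entry into stably ACE2-expressing cells over 48 hr. Activity is expressed relative to spike particles versus particles lacking any fusion protein.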

[8] = Cytotoxicity counterscreen for inhibitors of SARS-CoV-2 cell entry (AID 1645845); further: nearly all actives have a fitted effect of over 50% in size
Procedure, shortened: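 Counterscreen run in the same HEK293-ACE2 line as the pseudotyped-particle entry assay, without particles. Viability after 48 h at 37 C was read as ATP luminescence, scaled between cell-containing and cell-free wells.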

[9] = qHTS profiling of the MIPE4 collection as inhibitors of Plasmodium falciparum (DD2) proliferation (AID 743345; call rule not given here); conditions: P. falciparum Dd2 in erythrocytes, SYBR Green DNA, 72 h; at 28.5 µM (top of the series) unless noted
Procedure, shortened: (§1)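 Parasite DNA was quantified by SYBR Green I fluorescence (ex 485, em 535 nm) after overnight lysis in saponin/Triton buffer at room temperature. Cultures at 0.3% parasitemia and 2.5% hematocrit were first exposed to compound for 72 h at 37 C; signals were normalised to artemisinin (0.29 uM) and vehicle wells.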

[10] = biological target: Alpha-galactosidase (Coffea arabica) (UniProt Q42656); assay: Counterscreen for Glucocerebrosidase Inhibitors: qHTS Assay for Coffee Bean alpha-Galactosidase at pH 4.5 (AID 957; active means well fitted curve in the direction sought with a large enough effect; an effect the other way counts as inactive or inconclusive)
Procedure, shortened: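 Quantitative HTS of compounds (0.7 nM to 77 uM) against coffee bean alpha-galactosidase at pH 4.5, measuring 4-methylumbelliferone fluorescence released from 80 uM substrate.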

[11] = biological target: Alpha-galactosidase (Coffea arabica) (UniProt Q42656); assay: Counterscreen for Glucocerebrosidase Inhibitors: qHTS Assay for Coffee Bean alpha-Galactosidase at pH 5.9 (AID 998; active means well fitted curve in the direction sought with a large enough effect; an effect the other way counts as inactive or inconclusive)
Procedure, shortened: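 Enzyme 2 nM + cpd (0.7 nM–77 uM titration) + 4-MU-alpha-Gal 80 uM, pH 5.9 citrate/Tween-20, RT 20 min, NaOH/glycine stop pH 10, fluor 365/440. Normalized to no-enzyme and full-activity controls; Hill-fit AC50.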

[12] = Primary qHTS for Huh7 cytotoxicity: counterscreen for inhibitors of MERS-S pseudotyped particle cell entry (AID 1479147); conditions: outcome: dose series up to 57.1 µM unless noted
[13] = Primary qHTS for inhibitors of MERS-S pseudo-typed particle cell entry (AID 1479149); further: nearly all actives have a fitted effect of over 60% in size
[14] = Primary qHTS for Vero E6 cytotoxicity: counterscreen for inhibitors of SARS-S pseudo-typed particle cell entry (AID 1479150); conditions: outcome: dose series up to 57.1 µM unless noted
[15] = Confirmatory qHTS to identify inhibitors of SARS-CoV-2 cell entry (AID 1645844); further: nearly all actives have a fitted effect of over 45% in size; further: potency means the concentration at half of the fitted maximal effect
Procedure, shortened: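 HEK293-ACE2, overnight seeding; cpd 1 h, 37C/5% CO2; + SARS-CoV-2-S MLV PP (Wuhan-Hu-1, ΔC19); 48 h; Bright-Glo luminescence. Data normalised to S PP and bald PP wells.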

[16] = VSVG counterscreen qHTS to identify inhibitors of SARS-CoV-2 cell entry (AID 1645847); further: potency means the concentration at half of the fitted maximal effect; nearly all actives have a fitted effect of over 65% in size
Procedure, shortened: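 Entry of VSV-G pseudotyped particles into human ACE2-expressing HEK293 cells was measured by luciferase luminescence 48 h after infection, with compound added 1 h beforehand.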

[17] = Validation screen for inhibitors of Lassa infection (AID 463096)
[18] = Inducers of the Endoplasmic Reticulum Stress Response (ERSR) in human glioma: Validation (AID 504836; active means well fitted curve in the direction sought with a large enough effect; an effect the other way counts as inactive or inconclusive)
Procedure, shortened: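 Stably transfected U87-MG glioma cells carrying a GRP78-based luciferase sensor; 16 h compound incubation. Luminescence end-point read 10 min after Bright-Glo addition at room temperature.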

[19] = biological target: Cytochrome P450 2C19 (Homo sapiens) (UniProt P33261); assay: qHTS Assay for Inhibitors and Substrates of Cytochrome P450 2C19 (AID 899; active means well fitted curve in the direction sought with a large enough effect; an effect the other way counts as inactive or inconclusive; further: potency means the concentration at half of the fitted maximal effect; nearly all actives have a fitted effect of over 60% in size)
Procedure, shortened: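 5 nM human CYP2C19 with 10uM Luciferin-H EGE (at KM) in 50mM KPO4, compound preincubated 10 min at 37C, then NADPH regeneration for 60 min at 37C. Luciferin read by luminescence after detection reagent; normalized to 57uM ketoconazole as full inhibition.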

[20] = Primary qHTS for inhibitors of SARS-S pseudo-typed particle cell entry (AID 1479145); further: nearly all actives have a fitted effect of over 45% in size
[21] = Confirmatory qHTS for VERO E6 Cytotoxicity Assay: Counterscreen for SARS-CoV-2 CPE Assay (AID 1508605); further: nearly all actives have a fitted effect of over 60% in size
[22] = Confirmatory qHTS for activators (rescue) of SARS-CoV-2 Cytopathic Effect (CPE) (AID 1508606); further: potency means the concentration at half of the fitted maximal effect; nearly all actives have a fitted effect of over 70% in size
[23] = qHTS profiling of the MIPE4 collection as inhibitors of Plasmodium falciparum (3D7) proliferation (AID 743344; call rule not given here); conditions: P. falciparum 3D7 in erythrocytes, SYBR Green DNA fluorescence, 72 h; at 28.5 µM (top of the series) unless noted
Procedure, shortened: as §1

[24] = qHTS profiling of the MIPE4 collection as inhibitors of Plasmodium falciparum (HB3) proliferation (AID 743347; call rule not given here); conditions: P. falciparum HB3 in erythrocytes, SYBR Green DNA, 72 h; at 28.5 µM (top of the series) unless noted
Procedure, shortened: as §1

[25] = biological target: Cytochrome P450 3A4 (Homo sapiens) (UniProt P08684); assay: qHTS Assay for Inhibitors and Substrates of Cytochrome P450 3A4 (AID 884; active means well fitted curve in the direction sought with a large enough effect; an effect the other way counts as inactive or inconclusive; further: potency means the concentration at half of the fitted maximal effect; nearly all actives have a fitted effect of over 50% in size)
Procedure, shortened: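 Luminescent readout of luciferin produced by CYP3A4 (20 nM) dealkylation of Luciferin-PPXE, 25 uM (its KM). NADPH-driven reaction ran 60 min at RT after 10 min compound preincubation; data scaled to 57 uM ketoconazole as 100% inhibition.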

Chain of Bile acid receptor (Homo sapiens) (Q96RI1 whole entry, looked up): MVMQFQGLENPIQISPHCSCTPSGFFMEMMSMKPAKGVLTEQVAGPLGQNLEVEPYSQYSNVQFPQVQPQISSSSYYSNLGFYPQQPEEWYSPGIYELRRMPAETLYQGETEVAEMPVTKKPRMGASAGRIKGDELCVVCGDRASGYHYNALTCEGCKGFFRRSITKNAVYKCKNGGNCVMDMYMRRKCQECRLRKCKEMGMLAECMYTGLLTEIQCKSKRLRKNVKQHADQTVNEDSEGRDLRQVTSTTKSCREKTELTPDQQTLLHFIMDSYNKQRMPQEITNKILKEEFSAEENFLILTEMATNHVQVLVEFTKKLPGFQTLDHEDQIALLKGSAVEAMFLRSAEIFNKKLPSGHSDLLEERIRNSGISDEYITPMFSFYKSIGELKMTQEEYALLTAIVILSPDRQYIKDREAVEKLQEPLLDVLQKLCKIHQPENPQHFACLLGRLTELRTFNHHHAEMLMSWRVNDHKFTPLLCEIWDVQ
Chain of Alpha-galactosidase (Coffea arabica) (Q42656 whole entry, looked up): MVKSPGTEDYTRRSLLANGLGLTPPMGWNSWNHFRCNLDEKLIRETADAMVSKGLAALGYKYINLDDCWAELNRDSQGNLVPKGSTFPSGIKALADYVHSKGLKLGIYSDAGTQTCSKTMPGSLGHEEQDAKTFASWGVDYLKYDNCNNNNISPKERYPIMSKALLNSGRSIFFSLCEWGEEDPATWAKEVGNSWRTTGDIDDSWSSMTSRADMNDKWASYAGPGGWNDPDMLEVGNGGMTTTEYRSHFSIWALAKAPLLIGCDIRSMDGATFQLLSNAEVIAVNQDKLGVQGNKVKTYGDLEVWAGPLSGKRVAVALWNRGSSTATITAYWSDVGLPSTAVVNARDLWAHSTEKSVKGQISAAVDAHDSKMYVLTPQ
Chain of Nucleoprotein (Lymphocytic choriomeningitis virus (strain Armstrong)) (P09992 whole entry, looked up): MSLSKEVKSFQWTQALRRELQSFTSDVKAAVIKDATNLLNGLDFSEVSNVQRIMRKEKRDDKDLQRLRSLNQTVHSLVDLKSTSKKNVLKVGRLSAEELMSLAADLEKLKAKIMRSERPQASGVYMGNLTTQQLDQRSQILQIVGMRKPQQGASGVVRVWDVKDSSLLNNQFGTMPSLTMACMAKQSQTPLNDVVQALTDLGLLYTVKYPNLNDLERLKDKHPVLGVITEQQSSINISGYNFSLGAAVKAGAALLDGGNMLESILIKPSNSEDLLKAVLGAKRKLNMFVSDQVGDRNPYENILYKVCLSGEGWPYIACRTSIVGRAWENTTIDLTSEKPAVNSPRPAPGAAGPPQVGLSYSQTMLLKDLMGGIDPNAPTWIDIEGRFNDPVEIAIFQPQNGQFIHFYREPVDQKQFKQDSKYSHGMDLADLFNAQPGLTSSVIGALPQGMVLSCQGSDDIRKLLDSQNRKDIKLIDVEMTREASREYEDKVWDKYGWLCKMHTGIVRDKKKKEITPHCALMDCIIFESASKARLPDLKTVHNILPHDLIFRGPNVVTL
Chain of Peroxisome proliferator-activated receptor delta (Homo sapiens) (Q03181 whole entry, looked up): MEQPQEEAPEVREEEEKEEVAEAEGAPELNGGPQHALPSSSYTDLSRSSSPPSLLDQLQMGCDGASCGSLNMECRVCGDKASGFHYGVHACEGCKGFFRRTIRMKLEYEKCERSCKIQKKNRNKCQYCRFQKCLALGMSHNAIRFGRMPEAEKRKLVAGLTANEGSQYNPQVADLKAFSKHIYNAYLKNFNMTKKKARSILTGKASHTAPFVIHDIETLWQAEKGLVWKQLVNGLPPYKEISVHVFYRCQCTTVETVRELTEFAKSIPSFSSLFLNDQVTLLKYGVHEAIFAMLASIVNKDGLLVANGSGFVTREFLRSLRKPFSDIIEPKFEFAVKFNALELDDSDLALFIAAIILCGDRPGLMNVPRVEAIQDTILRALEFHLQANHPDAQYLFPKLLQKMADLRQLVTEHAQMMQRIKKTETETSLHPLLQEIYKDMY
Chain of Cytochrome P450 2C19 (Homo sapiens) (P33261 whole entry, looked up): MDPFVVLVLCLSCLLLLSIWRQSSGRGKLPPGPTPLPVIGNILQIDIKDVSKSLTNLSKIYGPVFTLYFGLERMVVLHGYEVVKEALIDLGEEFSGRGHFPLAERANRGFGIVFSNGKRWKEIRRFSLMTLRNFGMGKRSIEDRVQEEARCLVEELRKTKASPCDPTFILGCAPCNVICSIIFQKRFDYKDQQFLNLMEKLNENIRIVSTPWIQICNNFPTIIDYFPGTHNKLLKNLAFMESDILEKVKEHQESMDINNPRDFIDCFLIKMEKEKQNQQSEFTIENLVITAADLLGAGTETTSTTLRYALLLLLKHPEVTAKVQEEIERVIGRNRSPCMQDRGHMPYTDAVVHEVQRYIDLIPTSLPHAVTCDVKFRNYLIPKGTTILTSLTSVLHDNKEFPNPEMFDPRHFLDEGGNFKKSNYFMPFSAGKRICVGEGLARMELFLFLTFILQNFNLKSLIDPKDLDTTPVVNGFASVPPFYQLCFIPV
Chain of Cytochrome P450 3A4 (Homo sapiens) (P08684 whole entry, looked up): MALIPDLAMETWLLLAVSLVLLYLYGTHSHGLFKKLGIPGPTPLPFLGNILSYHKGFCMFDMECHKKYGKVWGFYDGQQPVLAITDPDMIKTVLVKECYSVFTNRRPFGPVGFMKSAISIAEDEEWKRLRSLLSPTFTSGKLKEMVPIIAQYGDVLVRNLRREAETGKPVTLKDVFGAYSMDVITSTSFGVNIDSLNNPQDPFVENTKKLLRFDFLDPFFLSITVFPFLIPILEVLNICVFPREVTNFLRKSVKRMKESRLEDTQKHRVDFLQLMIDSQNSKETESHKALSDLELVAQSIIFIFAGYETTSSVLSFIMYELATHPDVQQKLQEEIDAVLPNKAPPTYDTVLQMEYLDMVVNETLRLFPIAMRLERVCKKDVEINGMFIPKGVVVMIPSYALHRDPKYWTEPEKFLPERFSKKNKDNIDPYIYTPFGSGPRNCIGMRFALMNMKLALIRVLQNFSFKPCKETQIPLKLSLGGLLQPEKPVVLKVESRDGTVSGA

O=C1CCc2ccccc2O1
Potency [1]: inactive
Potency [2]: inactive
Potency [3]: inactive
Potency [4]: inactive
Potency [5]: inactive

COc1ccc(OC)cc1
Potency [1]: inactive
Potency [2]: inactive
Potency [3]: inactive
Potency [4]: inactive
Potency [5]: inactive

CC(=O)/C=C/C1C(C)=CCCC1(C)C (configuration not stated)
activation [6]: 2.64% (inactive)
Potency [1]: inactive
Potency [2]: inactive
Potency [3]: inactive
Potency [4]: inactive
Potency [5]: inactive

CC=O
activation [6]: -1.84% (inactive)
Potency [1]: inactive
Potency [2]: inactive
Potency [3]: inactive
Potency [4]: inactive
Potency [5]: inactive

CS(C)=O
activation [6]: -2.1% (inactive)
Potency [1]: inactive
Potency [2]: inactive
Potency [3]: inactive
Potency [4]: inactive
Potency [5]: inactive

C=CCCCCCCCCC=O
Potency [1]: inactive
Potency [2]: inactive
Potency [3]: inactive
Potency [4]: inactive
Potency [5]: inactive

CC(C)Nc1nc(N)nc(Cl)n1
Potency [1]: inactive
Potency [2]: inactive
Potency [3]: inactive
Potency [4]: inactive
Potency [5]: inactive

CCS(=O)(=O)Nc1ccc2[nH]c(O)c(C(=Nc3ccc(CN4CCCCC4)cc3)c3ccccc3)c2c1
Potency [2]: 9.68 µM (active)
Potency [3]: 2.17 µM (active)
Potency [4]: 0.968 µM (active)
Potency [7]: 2.82 µM (active)

N#Cc1cc(NC(=O)Nc2nnc(-c3ccncc3)s2)ccc1-c1cn[nH]c1
Potency [2]: inactive
Potency [3]: inactive
Potency [4]: 6.85 µM (active)
Potency [8]: inactive

Cc1cccc2c1CC[C@H](CN1CCC(c3c(Cl)cccc3Cl)CC1)C[C@@H]2O
parasite growth remaining, % of DMSO control (lower = more inhibition) [9]: 25.2%
Potency [2]: inactive
Potency [3]: inactive
Potency [4]: inactive
Potency [5]: inactive

O=Nc1c(-c2c(O)[nH]c3cc(Br)ccc23)[nH]c2ccccc12
outcome [10]: inactive
outcome [11]: inactive
Potency [2]: inactive
Potency [3]: 15.8 µM (active)
Potency [4]: inactive
Potency [5]: inactive

CS(=O)(=O)c1ccc(C2=C(c3ccccc3)C(=O)OC2)cc1
Potency [2]: inactive
Potency [3]: inactive
Potency [4]: 27.3 µM (active)
outcome [12]: inactive
Potency [13]: inactive
outcome [14]: inactive
Potency [8]: inactive
activity change, negative = inhibition [7]: -28.2% and -25.4%

CCCCOc1c(C(=O)c2c(F)cc(C)cc2F)cnc2n[nH]cc12
Potency [2]: 5.44 µM (active)
Potency [3]: 2.17 µM (active)
Potency [4]: 7.69 µM (active)
Potency [15]: 1.52 µM (active)
Potency [8]: inactive
Potency [7]: 1.12 µM (active)
Potency [16]: 1.52 µM (active)

CC(C)n1nc(-c2ccc3oc(N)nc3c2)c2c(N)ncnc21
Potency [2]: 0.0024 µM (active)
Potency [3]: 0.0019 µM (active)
Potency [4]: 0.0031 µM (active)
activity change, negative = inhibition [7]: -61%

CN1CCC2(CCN3CCc4c(oc5ccccc45)C3C2)N(C)C1=O (configuration not stated)
Potency [17]: inactive
outcome [18]: inactive
Potency [2]: inactive
Potency [3]: inactive
Potency [4]: inactive

CN(N=O)C(=O)N[C@H]1C(O)OC(CO)[C@@H](O)[C@H]1O (some centres not stated)
Potency [19]: 7.94 µM (active)
Potency [2]: inactive
Potency [3]: inactive
Potency [4]: inactive
Potency [5]: inactive

COC(=O)[C@H]1[C@H]2C[C@@H]3c4[nH]c5ccccc5c4CCN3C[C@H]2C[C@@H](OC(=O)c2cc(OC)c(OC)c(OC)c2)[C@@H]1OC
Potency [2]: inactive
Potency [3]: inactive
Potency [4]: inactive
Potency [20]: inactive
outcome [12]: inactive
outcome [14]: inactive
Potency [21]: inactive
Potency [22]: 11.2 µM (active)
Potency [15]: inactive
Potency [8]: inactive

NC(=O)c1noc([C@H](CCCC2CCCCC2)CC(=O)NO)n1
Potency [2]: inactive
Potency [3]: inactive
Potency [4]: inactive
Potency [8]: inactive
activity change, negative = inhibition [7]: -13.6%

CC(C)OC(=O)[C@H](C)N[P@](=O)(OC[C@H]1O[C@@H](n2ccc(=O)[nH]c2=O)[C@](C)(F)[C@H]1O)Oc1ccccc1
parasite growth, % of DMSO control [23]: 62.8%
parasite growth remaining, % of DMSO control (lower = more inhibition) [9]: 95.7%
growth, % of control [24]: 76.4%
Potency [2]: inactive
Potency [3]: inactive
Potency [4]: inactive
Potency [5]: inactive

Cc1cc(NC(=O)Nc2ccc3c(ccn3C)c2)sn1
outcome [10]: inactive
outcome [11]: inactive
Potency [2]: inactive
Potency [3]: inactive
Potency [4]: inactive
Potency [5]: inactive

N#C/C(=C\c1ccc(O)c(O)c1)C(=O)NCCc1ccccc1
outcome [10]: inactive
outcome [11]: inactive
Potency [2]: inactive
Potency [3]: inactive
Potency [4]: inactive
Potency [5]: inactive

CCOC(=O)C1=C(C)NC2=C(C(=O)CC(C)(C)C2)C1c1ccc(-c2ccccc2)cc1 (configuration not stated)
Potency [2]: inactive
Potency [3]: inactive
Potency [4]: inactive
Potency [8]: inactive

O=c1cc(-c2ccc(O)c(O)c2)oc2cc(O)cc(O)c12
Potency [25]: 15.8 µM (active)
parasite growth remaining, % of DMSO control (lower = more inhibition) [9]: 89.2%
Potency [2]: inactive
Potency [3]: inactive
Potency [4]: inactive
Potency [5]: inactive

C[C@H](CCC(=O)O)[C@H]1CC[C@H]2[C@@H]3[C@H](O)C[C@@H]4C[C@H](O)CC[C@]4(C)[C@@H]3CC[C@]12C
parasite growth, % of DMSO control [23]: 59.3%
parasite growth remaining, % of DMSO control (lower = more inhibition) [9]: 92.9%
growth, % of control [24]: 81.3%
Potency [2]: inactive
Potency [3]: inactive
Potency [4]: inactive
Potency [5]: inactive

COc1cc(C[C@@H](CO)[C@H](CO)Cc2ccc(O)c(OC)c2)ccc1O
Potency [2]: inactive
Potency [3]: 1.72 µM (active)
Potency [4]: 2.73 µM (active)
Potency [8]: inactive
Potency [7]: inactive

O=Nc1ccc2oc(=O)ccc2c1
outcome [10]: inactive
outcome [11]: inactive
Potency [2]: inactive
Potency [3]: inactive
Potency [4]: inactive
Potency [5]: inactive

COc1ccc(-c2oc3c(CC=C(C)C)c(O)cc(O)c3c(=O)c2O)cc1
Potency [2]: inactive
Potency [3]: 38.5 µM (active)
Potency [4]: 3.43 µM (active)
activity change, negative = inhibition [7]: -9.03%
